# The panel holds about 83,000 compounds, 20% with a hit somewhere; the sample as a whole holds those more often.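 48-hour exposure, single concentration, 96-well plates; percent growth endpoint where 0 means no net growth. Active: below 10.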 Unmarked numbers belong to inactive results. Active and inactive are the calls of the source.
# Test system: NCI/ADR-RES ovarian
# Assay: NCI-60 one-dose screen, 48 h (100 = growth as untreated, 0 = no growth, -100 = all killed)
# Conditions: 10 µM unless noted
# Protocol: Growth inhibition of the NCI/ADR-RES human […] tumor cell line is measured as a screen for anti-cancer activity. Cells are grown in 96 well plates and exposed to the test compound for 48 hours. Compounds are tested at a single concentration, which is 10^-5 M for most compounds. The reported endpoint is percent growth (GI% or GIPRCNT), where numbers from 0 - 100% represent growth inhibition, and numbers from -100% - 0 represent cell death. For example, a value of 40 represents 60% growth inhibition. A value of 0 means no net growth occurred over the course of the experiment. A value of -40 indicates 40% of cells at the beginning of the experiment died by the end of the experiment. A value of -100 means all cells are dead at the end of the experiment.
# NCI-60 Human Tumor Cell Lines Screen was performed using the standard one-dose NCI protocol, which is described in more detail at https://dtp.cancer.gov/discovery_development/nci-60/default.htm.
# Compounds with GIPRCNT values below 10 were considered active. Activity score was based on GIPRCNT using the following formula: […]
# Score is 0 for GIPRCNT values of 100 or above, 50 for GIPRCNT values of 0, and 100 for GIPRCNT values of -100.
row,SMILES,growth
1,Cc1cc(O)c(=O)cc2c1C[C@H]1CC(C)(C)/C=C/C[C@]3(C)Oc4cc(=O)c(O)cc(C)c4C[C@H]3C[C@H](O)[C@@]1(C)O2,0.831% (active)
2,O=C(Nc1nc(Cl)nc(Nc2ccc(N3CCOCC3=O)cc2)n1)c1ccc(Cl)s1,99%
3,c1ccc(-c2c(-c3ccccc3)[n+](Cc3ccc4ccccc4c3)cn2Cc2ccc3ccccc3c2)cc1,70.5%
4,O=C(CN1C(=O)S/C(=C\C(Cl)=C\c2ccccc2)C1=O)NC1CCS(=O)(=O)C1 (stereo not given),84%
5,CC(=O)N1N=C(c2ccc(Nc3nc(Nc4ccc(F)cc4)nc(Nc4ccc(F)cc4)n3)cc2)CC1c1ccc(N(C)C)cc1 (stereo not given),27.5%
6,COc1cc2c(cc1OCCCN1CCN(C(=S)SCCC(C#N)(c3ccccc3)c3ccccc3)CC1)N=C[C@@H]1CCCN1C2=O,22.3%
7,C=C1C(=O)O[C@H]2[C@H]1CC/C(COC(=O)/C=C\C(=O)NCc1ccc(Cn3c(=O)sn(CCCCl)c3=O)cc1)=C\CC[C@@]1(C)O[C@@H]21,93.7%
8,O=C(N/N=C/c1ccc(Cl)cc1)c1ccc(NC(=O)c2ccccn2)cc1,53.2%
9,CCn1cc(C(=O)N/N=C/c2cccc(F)c2)c(=O)c2cc(F)c(N3CCNC(C)C3)c(F)c21 (stereo not given),78.3%
10,Cn1c2ccccc2c2c3c(c4c5cc(Br)ccc5n(C)c4c21)C(=O)N(O)C3=O,6.86% (active)
11,COc1ccc(CN2C(=O)OC(C)(COC(C)=O)C2=O)cc1 (stereo not given),109%
12,CCOC(=O)c1nnn(Cc2cc(=O)oc3ccc(O)cc23)c1C,108%
13,O=C(NCCCCCCNC(=O)OCc1ccc2c(Cl)cc(Cl)c(O)c2n1)OCc1ccc2c(Cl)cc(Cl)c(O)c2n1,-12.5% (active)
14,Cc1cc(Cl)nc(N2CCN(CCNc3ccnc4cc(Cl)ccc34)CC2)n1,45.2%
15,COc1ccc(-c2cc(-c3cc(OC)ccc3OC)nc(SCC(C)=O)c2C#N)cc1,52.1%
16,O=C(CSc1nnnn1-c1ccccc1)Nc1ccc(Oc2ccccc2)cc1,96.7%
17,COc1ccc(Oc2ccc(/C=C/C(=O)c3ccc(OC)c(OC)c3)cc2)cc1,83.4%
18,c1ccc(Nc2nc3c(s2)CCc2c[nH]cc2-3)nc1,92.7%
19,O=C(/C=C/c1ccccc1)N(C1CCCCC1)C1CCCCC1,74.5%
20,CCOC(=O)/C(=C(/C)NCC(C)C)c1cc(O)c(O)c2c(C)cc(=O)[nH]c12,17.2%

row,SMILES,growth
1,CC[C@H](Nc1nc(N)nc(C)c1C#N)c1nc2cccc(CN(C)c3ncc(C(=O)NO)cn3)c2c(=O)n1-c1ccccc1,73.3%
2,C/C=C1/CN(CCCCC)CC[C@H]1C(=O)c1cc2ccccc2[nH]1,93.6%
3,Fc1ccc2[nH]cc(-c3nc(-c4c[nH]c5c(Cl)nccc45)cs3)c2c1,53.7%
4,COC(=O)c1ccc2cc(OC)c(OC)cc2c1,107%
5,Cc1ccc2c(c1)nc(C)n2-c1ncnc2c1CC(C)c1cc(O)ccc1N2C (stereo not given),25.9%
6,CSc1nc2ccc(C)cc2cc1/C=C1/C=C(c2ccccc2)NC1=O,51.6%
7,C#Cc1cccc(NC(=O)C2CCCCN2C(=O)CCl)c1 (stereo not given),-5.37% [8.25 µM] (active)
8,CCCCC#Cc1c(I)n(C2OC(CO[Si](C)(C)C(C)(C)C)C3OC(C)(C)OC32)c(=O)n(C(=O)c2ccccc2)c1=O (stereo not given),74%
9,CC(C)Cc1nc(Nc2ccccc2)[nH]c(=O)c1C#N,62.9%
10,O=C1CCCC1[n+]1ccccc1 (stereo not given),103%
11,CCOC(=O)c1nnn(-c2no[n+]([O-])c2-c2ccc(OC)cc2)c1COc1cccc2cccnc12,9.15% (active)
12,CCOC(=O)c1cnn(CC(C)O)c1NC(=O)NCc1cccc(F)c1 (stereo not given),96.9%
13,CN(C)c1ccc([C@@H](C(=O)Nc2cccc([N+](=O)[O-])c2)N(C(=O)c2cc3ccccc3[nH]2)c2cccc([N+](=O)[O-])c2)cc1,102%
14,Cc1nc2ccccc2c(/C=C/c2ccc(F)cc2)c1C(=O)/C=C/c1ccccc1,2.57% (active)
15,Cc1sc2nc(NCCN)[nH]c(=O)c2c1C,94.8%
16,CC1(C)CC[C@]23CC[C@]4(C)[C@H](CC[C@@H]5[C@@]6(C)C/C(=C/O)C(=O)C(C)(C)[C@@H]6CC[C@]54C)[C@H]2[C@H]1OC3,104%
17,N#CC1=C(N)Oc2c(sc3c(F)cccc23)C1c1ccc([N+](=O)[O-])cc1 (stereo not given),-14.2% (active)
18,CNC(=O)c1cc(Oc2ccc3c(c2)sc2nc(-c4cc(C(F)(F)F)cc(C(F)(F)F)c4)cn23)ccn1,68.3%
19,COc1ccc(/C=C/C(c2cc(OC)c(OC)c(OC)c2)n2cncn2)cc1O (stereo not given),10.8%
20,Cc1ccc(-c2csc(NC(=O)CSc3nc(N)cc(N)n3)n2)cc1,51.8%

# — PubChem BioAssay (NCI)
